Screens deposited in PubChem BioAssay by National Center for Advancing Translational Sciences (NCATS).
In the library only some 11% were active in any assay of this set; here they are far more common.
AMA1 RON2 block – qHTS for Inhibitors of AMA1-RON; Towards Development of Antimalarial Drug Lead: Primary Screen; AlphaScreen AMA1-biotinylated RON2 peptide binding; Plasmodium falciparum AMA1 (3D7) - RON2 peptide interaction; Potency, µM (doses to about 58.2 µM), hits mostly inhibitors; hit rate 0.2% among 360,000; note: nearly all actives have a fitted effect of over 45% in size
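AMA1 (3D7) with his tag at 25 nM final met compounds first, then biotinylated RON2 peptide at 25 nM; detection used donor plus acceptor beads, 10 µg/mL apiece, read by AlphaScreen after 30 min at room temperature.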
Pf growth 96h – Primary qHTS for delayed death inhibitors of the malarial parasite plastid, 96 hour incubation; P. falciparum luciferase reporter growth, 96 h; Potency, µM (series often up to 28.7 µM), usual class: inhibitors; hit rate 6.9% among 320,000
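96 h incubation, 37 C, 5% CO2, of luciferase-reporter P. falciparum-infected RBCs (2% hematocrit, 0.05% parasitemia final) with test compounds; endpoint luminescence.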
Pf growth 48h – Primary qHTS for delayed death inhibitors of the malarial parasite plastid, 48 hour incubation | P. falciparum luciferase growth in erythrocytes, 48 h | Potency, µM (series often up to 28.7 µM), actives largely listed as inhibitors | hit rate 5.9% among 310,000
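First compound was added to culture medium, then infected red cells at 0.1% parasitemia and 2% hematocrit (final). After incubation at 37 C under 5% CO2, luciferase detection reagent was dispensed and light output recorded.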
HCV inhibitor – qHTS Assay for Inhibitors of Hepatitis C Virus (HCV) | hit rate 3.4% among 340,000 | Potency, µM (top dose mostly 41.8 µM), actives largely listed as inhibitors | Huh7.5.1 HCVcc-Cre infection, luciferase reporter, 44 h | AID 651820, 2012
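After 44 h co-culture of compound, cells and HCVcc-Cre (~0.5 moi), substrate is added for 15 min at room temperature and luciferase measured over 15 sec. Cells were seeded at 1,000/well and pre-cultured 4 h.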
A number is an active result; – = inactive; ? = inconclusive; · = not tested or not shown; [ ] = dose if it differs, or a comment. Calls come from the whole dose curve; as a rule, active = well fitted curve in the direction sought with a large enough effect; inconclusive = small, poorly fitted or top-dose-only effect, or another doubt; inactive = no such curve, though single readings can be large; an effect the other way counts as inactive or inconclusive.

SMILES | AMA1 RON2 block | Pf growth 96h | Pf growth 48h | HCV inhibitor
COc1ccc(C)cc1NC(=O)CSc1nnc(-c2ccco2)n1N | – | – | – | –
Cc1cc(/N=C/C=C2\N(C)c3ccccc3C2(C)C)n(CCC#N)n1 | – | –[5.75 µM] | ? | 11µM
O=C(Nc1ccccc1F)Nc1ccccc1OC(F)F | – | – | – | –
CCN1CCN(c2ccc(NC(=O)c3ccc(Br)o3)cc2)CC1 | – | – | – | –
O=C(c1ccco1)N1CCN(S(=O)(=O)c2ccc(Oc3ccccc3)cc2)CC1 | – | – | – | 14µM
O=C(CN1CCCc2ccccc21)N/N=C/c1c(O)ccc2ccccc12 | – | ? | ? | 10µM
O=C(Nc1ccccc1)c1ccc(F)c(S(=O)(=O)N2CCOCC2)c1 | – | ? | ? | –
CCOc1cc(CNCC(C)C)cc(Cl)c1OCc1ccccc1 | – | 5.2µM | 13µM | ?
CC(=O)Nc1ccc(N2CCN(Cc3ccccc3F)CC2)cc1 | – | · | – | –
CCOc1cc(CNC2CCCC2)ccc1OCc1ccccc1Cl | – | –[5.75 µM] | ? | 3.2µM
CCc1c(C#N)c(N)nc(SCC(=O)OCc2ccccc2)c1C#N | – | ? | 9.28µM | –
COc1ccc2[nH]c3c(c2c1)CCN1C(=O)N([C@@H](C)C(=O)NCc2ccc(C)cc2)C(=O)[C@]31C | – | ? | ? | ?
Cc1ccc(S(=O)(=O)n2cc(CO)c3ccccc32)cc1 | – | · | · | –
CCN(CC)CCN(Cc1cc2cc(C)ccc2[nH]c1=O)C(=O)Nc1ccccc1OC | – | · | ? | –
Cc1nc2ccc(NC(=O)c3cc([N+](=O)[O-])cc([N+](=O)[O-])c3Cl)cc2s1 | – | – | ? | 25µM
CCCCn1c(SCC(=O)NC(C)CC)nc2ccc(N3CCOCC3)cc2c1=O (centres undefined) | – | ? | ? | –
COc1ccc(-n2c(Cc3cccn3C)nnc2SCC(=O)Nc2ccc(C(C)=O)cc2)cc1 | – | 0.47µM | · | –
COc1ccccc1Nc1nc(-c2sc(NC(=O)C(C)(C)C)nc2C)cs1 | – | 12µM | ? | 2.5µM
C=CCn1c(SCC(=O)c2c(N)n(CCC)c(=O)n(C)c2=O)nnc1-c1ccncc1 | – | ? | – | –
Cc1ccc(/C=N/N2C(=S)SC(C)(C)C2N(O)C(=O)Nc2ccc([N+](=O)[O-])cc2)cc1 (centres undefined) | – | ? | ? | 11µM
CC(C)NS(=O)(=O)c1ccc(OCC(=O)N2CCCC2)cc1 | – | ? | – | –
O=[N+]([O-])c1ccc2nc(-c3ccccc3)n(OCc3ccc(Cl)cc3)c2c1 | – | 13µM | – | ?
CCCCCn1c(=N)c(S(=O)(=O)c2ccc(Cl)cc2)cc2c(=O)n3cccc(C)c3nc21 | – | – | 1.9µM | ?
Cc1sc2ncnc(NCC3(N4CCOCC4)CCCCC3)c2c1C | – | 1.9µM | · | –
CCOC(=O)CSc1nc2c(sc(=S)n2Cc2ccco2)c(=O)n1-c1ccccc1 | – | ? | ? | ?
SMILES | AMA1 RON2 block | Pf growth 96h | Pf growth 48h | HCV inhibitor
CCS(=O)(=O)Nc1cc(OC)c(OC)cc1Cc1nccc2cc(OC)c(OC)cc12 | – | – | – | –
COc1ccc2c(c1)c[n+](C)c1c3cc(OC)c(OC)cc3ccc21 | – | · | · | ·
Cc1ccccc1-n1c(-c2ccco2)nc2ccccc2c1=O | – | – | ? | ?
CC1CCCN(S(=O)(=O)c2cc3c4c(c2)C(C)C(=O)N4CCC3)C1 (centres undefined) | – | – | – | –
COc1ccc(/C(C)=N/Nc2nncc3ccccc23)cc1 | – | – | – | ?
C=C[C@H]1CN2CC[C@H]1C[C@@H]2[C@@H](O)c1ccnc2ccccc12 | – | 0.0041µM | 0.033µM | –
COc1ccc(-n2c(SCC(=O)C(C)(C)C)nc3c(sc(=S)n3-c3ccccc3)c2=O)c(OC)c1 | – | – | 2.1µM | ?
COc1cc(C)ccc1OCCOCCOc1cc(C)c(C)cc1Br | – | – | – | ?
O=C(OCc1cc([N+](=O)[O-])cc2c1OCOC2)c1cccnc1SC(F)F | – | – | ? | 1µM
Cc1cccc(OCC(=O)N/N=C\c2cc3c(cc2[N+](=O)[O-])OCO3)c1C | – | ? | · | 11.2µM
Cc1ccc(Cl)cc1NC(=O)c1cccc(OC(F)F)c1 | – | – | · | –
CCOC(=O)[C@@H]1[C@H]2COc3ccccc3[C@@H]2N2C(=O)N(c3cccc(F)c3)C(=O)[C@@]12C | – | · | · | –
CSC1=NC(C)(C)C=C(/C=C/c2ccc(Cl)cc2Cl)N1 | – | 12µM | ? | ?
NC(=O)c1ccc(NC(=O)CN2CCOCC2)cc1 | – | – | – | –
CCOc1ccc(/C=C/C(=O)c2cc(Br)ccc(=O)c2O)cc1 | ? | 9.3µM | 10µM | ?
CC(=O)O[C@H]1C(=O)[C@@]2(C)C([C@H](OC(=O)c3ccccc3)[C@]3(O)C[C@H](OC(=O)[C@H](O)[C@@H](NC(=O)Cc4ccccc4)c4ccccc4)C(C)=C1C3(C)C)[C@]1(OC(C)=O)CO[C@@H]1C[C@@H]2O (some centres undefined) | – | 0.74µM | 3.7µM | ?
O=C(Nc1ccc(S(=O)(=O)N2C[C@@H]3C[C@@H](C2)c2cccc(=O)n2C3)cc1)c1ccc(F)cc1 | – | ? | – | ?
C=C1[C@@H](OC(C)=O)CC[C@]2(C)[C@@H]1C[C@@H]1C[C@H](OC(C)=O)C(C)=C([C@@H](OC(C)=O)[C@@H]2OC(C)=O)C1(C)C | – | 7.4µM | 6.6µM | ?
CCCCC1(CC(=O)OCC)C(=O)N(c2ccccc2)N(c2ccccc2)C1=O | – | 14.7µM | ? | –
Cc1cc2nc(CCN(C(=S)NCC(C)C)C3CCCC3)[nH]c2cc1C | – | ? | ? | ?
CC(C)N(Cc1ccccc1)C(=S)Nc1cccnc1 | – | 7.4µM | ? | –
CCN1CCN(C(=O)C2c3cc(OC)c(OC)cc3C(=O)N3CCc4ccccc4C23)CC1 (centres undefined) | – | – | – | –
O=[As]O[As]=O (centres undefined) | · | 1.9µM | 1.9µM | ·
O=C(NCc1cccnc1)C(=O)NCC1OCCCN1S(=O)(=O)c1cc(F)ccc1F (centres undefined) | – | · | · | ·
O=c1cc(CN2CCOCC2)c2cc(Cl)ccc2o1 | – | – | – | –
Fc1ccc2[nH]c3c(NCc4ccccc4)ncnc3c2c1 | – | 3.7µM | 5.9µM | 7.9µM
Cc1ccccc1NC(=O)NC1(C(=O)NCc2ccco2)CCCCC1 | – | – | – | –
COc1ccccc1Nc1nc(-c2c(C)[nH]c3ccccc23)cs1 | – | 2.3µM | 5.2µM | ?
